About 83,000 compounds went through this panel and 20% of them were active in at least one assay; those are over-represented in the sample as a whole.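 Growth was measured after 48 h exposure to one concentration of compound in 96-well plates. Values under 10 count as active.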 Calls of active or inactive are those of the source.
What follows are compounds tested on MDA-MB-435 melanoma (assay: NCI-60 one-dose screen, 48 h (100 = growth as untreated, 0 = no growth, -100 = all killed)). Details: 10 µM unless noted.
In the case of `CS(=O)(=O)Nc1cc(-c2ccc3ncnc(Nc4c(Cl)ccc5c4OCO5)c3c2)cnc1Cl`, the growth is reported as -24.9% (active).
For `O=C(Nc1cc(Cl)ccc1O)c1ccc(Nc2ccnc(C(F)(F)F)c2)cc1`, the growth was 51.9% (inactive).
With `Cc1cccc(N2CCN(CC(O)COc3ccc(Cl)cc3)CC2)c1` (stereo not given) the growth was 84.1% (inactive).
In the case of `OCCOCCN(Cc1ccccn1)Cc1cc(I)cc(I)c1O`, the growth is reported as 102% (inactive).
With `COc1ccc(C2c3sc4c(F)cccc4c3Oc3nc[nH]c(=O)c32)cc1` (stereo not given) the growth was 82.1% (inactive).
With `N#Cc1cccc(F)c1` the growth was 105% (inactive).
For `C=C(C)[C@@H]1CC[C@]2(C(=O)NCC#CCN3CCN(C)CC3)CC[C@]3(C)[C@H](CC[C@@H]4[C@@](C)(CCC#N)[C@H](C(=C)C)CC[C@]43C)[C@@H]12`, the growth was 54.6% (inactive).
In the case of `O=C(O)c1[nH]c(=O)[nH]c(=O)c1[N+](=O)[O-]`, the growth is reported as 106% (inactive).
With `O=c1c2cc(-c3ccccc3)sc2nc2sc(-c3ccccc3)nn12` the growth was 105% (inactive).
In the case of `CCOC(=O)c1c(C)nc2c(c1N)CC(=O)N2Cc1cc(F)cc(Cl)c1`, the growth is reported as 92% (inactive).
In the case of `COc1ccc(C(=S)N2CCN(c3ccccc3Cl)CC2)cc1OC`, the growth is reported as 91.7% (inactive).
In the case of `C#Cc1cccc(Nc2ncnc3ccc(-c4cnc(N)nc4)cc23)c1`, the growth is reported as 43.2% (inactive).
With `Cc1ccc(/C=C2\CN(C(=O)OC(C)(C)C)C/C(=C\c3ccc(C)cc3)C2=O)cc1` the growth was -44.4% (active).
With `COC(=O)/C(CCC=C(C)C)=C1\[C@@H](OC(C)=O)C[C@@]2(C)[C@H]1C[C@@H](O)[C@H]1[C@@]3(C)CC[C@H](NCCN)[C@@H](C)[C@@H]3CC[C@@]12C` the growth was 93.6% (inactive).
With `Cc1cc(Cl)ccc1Nc1nc(C(F)(F)F)ccc1C(=O)N/N=C/c1ccc([N+](=O)[O-])cc1` the growth was 6.79% (active).
In the case of `CCOC(=O)c1cc(C(=O)c2cc(OC)c(OC)c(OC)c2)n2ccc(-c3ccncc3)cc12`, the growth is reported as 106% (inactive).
With `C[C@@H]1CCC[C@H]1CC(N)C(=O)O` (stereo not given in full) the growth was 98.6% (inactive).
For `Cc1ccc(Cc2cnc(NC(=O)c3cc(Br)cs3)s2)cc1`, the growth was -16.5% (active).
In the case of `O=C1C(Cl)=C(Oc2ccccc2)C(=O)c2ccccc21`, the growth is reported as 108% (inactive).
`CC/C(=C(/c1ccc(Cl)cc1)c1ccc(OCCN2CCCC2)cc1)c1ccc(OC)cc1` was tested, and the growth was 73.5% (inactive).
For `N=C(N)c1ccc(-c2ccc(-c3cc(Cl)cc(Cl)c3)o2)o1`, the growth was -92.8% (active).
`COc1cc(-n2cc(-c3cc(O)c(C/C=C(\C)CCC=C(C)C)c(O)c3)nn2)cc2c1O[C@]1(C)CC[C@@H](O)C(C)(C)[C@H]1C2` was tested, and the growth was 16.6% (inactive).
With `COc1cccc([C@H]2c3[nH]c4ccccc4c3C[C@H]3C(=O)N(CCCCCCC(=O)NO)CC(=O)N23)c1` the growth was 61.2% (inactive).
With `CC(O)c1cnc(/C=C2\SC(=S)N(Cc3ccccc3)C2=O)s1` (stereo not given) the growth was 25.3% (inactive).
In the case of `Cc1cc(Cl)ccc1NC(=O)c1cc2ccccc2cc1O`, the growth is reported as 30.1% (inactive).
`CCn1cc(C(=O)N/N=C/c2cccs2)c(=O)c2cc(F)c(N3CCNC(C)C3)c(F)c21` (stereo not given) was tested, and the growth was 92.2% (inactive).
`CC1=C(CCC(C)N(C)Cc2ccc(OCCCN3CCCC3)cc2)C(C)(C)CCC1` (stereo not given) was tested, and the growth was -77.9% (active).
For `COP(=O)(OC)C(C)(C)CC(=O)CC(C#N)(C#N)C(C#N)C#N`, the growth was 104% (inactive).
For `CCCCC[C@@H]1Cc2cc(O)c(C(=O)O)c3c2[C@H](C[C@]2(OC[C@@H](CC(=O)[C@@](C)(CC)C(=O)OC)[C@@H]2C)O3)O1`, the growth was 117% (inactive).
`Nc1ncnc2c1N=C(c1ccc(Cl)cc1)CC(c1ccc3c(c1)OCO3)N2` (stereo not given) was tested, and the growth was 101% (inactive).
In the case of `O=[N+]([O-])/C(=C/C=C/c1ccccc1)c1ccccc1`, the growth is reported as 70.6% (inactive).
With `Fc1ccc(-c2nn(-c3ccccc3)cc2-c2nc3ccccc3o2)cc1` the growth was 27.8% (inactive).
For `COc1cc(/C=C/C(=O)c2cccc(Nc3nc(Nc4ccccc4)nc(Nc4ccccc4)n3)c2)cc(OC)c1OC`, the growth was 68.8% (inactive).
With `C#CCOc1cccc(Nc2ncnc3c(NC(=O)C=C)cccc23)c1` the growth was 2.2% (active).
In the case of `CNc1nc(S(=O)c2ccc(C#N)cc2)nc2ccccc12` (stereo not given), the growth is reported as 88% (inactive).
With `CC(=O)N(N=Nc1ccccc1)c1cccc2ccccc12` the growth was 97.8% (inactive).
With `O=C(/C=C/c1cn(-c2ccccc2)nc1-c1ccc([N+](=O)[O-])cc1)c1ccc(Cl)cc1` the growth was 59.5% (inactive).
In the case of `COc1cc(-c2csc(NC(=O)c3cc(-n4cnc(C)c4)cc(C(F)(F)F)c3)n2)cc(OC)c1OC`, the growth is reported as 74.8% (inactive).
In the case of `COc1ccc(-c2nc3c(c(-c4ccccc4)nn3-c3ccccc3)c(-c3ccc(N4CCOCC4)cc3)c2C#N)cc1`, the growth is reported as 99.2% (inactive).
For `CSc1nc2sc3c(c2c(=O)n1-c1ccc([N+](=O)[O-])cc1)CCCCC3`, the growth was 97% (inactive).
